One sequence from publication PMC7862700, “An all-to-all approach to the identification of sequence-specific readers for epigenetic DNA modifications on cytosine” can be followed below.

Holding throughout (assay): DAPPL (digital affinity profiling via proximity ligation, sequencing); 10 mM Tris-HCl pH 7.5, 50 mM NaCl, 1 mM DTT, 4% glycerol, room temperature, 30 min; GST-TFs on glutathione beads, 16-mer random dsDNA library, 0.1% formaldehyde crosslink after washing; high values mean tight binding
In assay [1] the target is T1, FLI1 (Homo sapiens, UniProt Q01543 1-452).
T1 sequence: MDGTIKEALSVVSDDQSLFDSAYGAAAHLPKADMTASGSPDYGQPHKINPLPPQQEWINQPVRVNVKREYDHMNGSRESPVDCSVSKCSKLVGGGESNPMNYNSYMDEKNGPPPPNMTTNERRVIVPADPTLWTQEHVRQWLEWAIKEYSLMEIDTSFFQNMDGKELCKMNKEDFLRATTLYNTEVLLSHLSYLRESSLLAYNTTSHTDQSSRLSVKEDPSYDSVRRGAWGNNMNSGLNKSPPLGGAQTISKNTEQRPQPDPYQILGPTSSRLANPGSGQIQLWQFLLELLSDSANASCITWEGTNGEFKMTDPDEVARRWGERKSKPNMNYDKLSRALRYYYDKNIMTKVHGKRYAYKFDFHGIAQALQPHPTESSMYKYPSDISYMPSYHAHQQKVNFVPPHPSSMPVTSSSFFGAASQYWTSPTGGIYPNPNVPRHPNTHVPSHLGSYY
The conditions noted are these: protein: recombinant; tags: N-terminal GST; dsDNA, one strand shown. The procedure, abridged:
(§1)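 Pools were built from human transcription factors expressed in yeast as GST fusions, captured on glutathione beads and DNA-barcoded, along with a tag-only sample. Incubation with 200 nmole of a 16-mer random double-stranded DNA library lasted 30 min at room temperature in Tris/NaCl/DTT/glycerol buffer, and was followed by washing, 0.1% formaldehyde crosslinking, proximity ligation, PCR amplification and Illumina NextSeq500 sequencing. Binding signal is the quotient of each hexamer's read frequency for a factor and its frequency for the tag-only sample.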

Assay [2] deals with T2, ELK1 (Homo sapiens, UniProt P19419 1-428).
T2 sequence: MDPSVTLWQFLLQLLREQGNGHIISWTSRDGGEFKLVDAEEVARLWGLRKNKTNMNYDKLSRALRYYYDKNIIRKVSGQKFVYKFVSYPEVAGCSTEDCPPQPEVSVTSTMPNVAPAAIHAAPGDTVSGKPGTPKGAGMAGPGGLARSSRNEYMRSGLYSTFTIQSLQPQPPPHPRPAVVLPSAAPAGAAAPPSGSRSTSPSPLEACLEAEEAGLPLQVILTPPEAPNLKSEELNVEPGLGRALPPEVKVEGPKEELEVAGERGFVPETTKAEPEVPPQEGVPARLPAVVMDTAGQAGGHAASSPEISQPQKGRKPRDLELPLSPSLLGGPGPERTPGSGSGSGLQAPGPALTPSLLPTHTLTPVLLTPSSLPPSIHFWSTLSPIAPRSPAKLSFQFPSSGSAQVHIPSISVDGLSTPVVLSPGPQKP
The conditions noted are these: protein: recombinant; tags: N-terminal GST; dsDNA, one strand shown. Put shortly:
as §1

Assay [3] addresses T3, GABPA (Homo sapiens, UniProt Q06546 1-454).
T3 sequence: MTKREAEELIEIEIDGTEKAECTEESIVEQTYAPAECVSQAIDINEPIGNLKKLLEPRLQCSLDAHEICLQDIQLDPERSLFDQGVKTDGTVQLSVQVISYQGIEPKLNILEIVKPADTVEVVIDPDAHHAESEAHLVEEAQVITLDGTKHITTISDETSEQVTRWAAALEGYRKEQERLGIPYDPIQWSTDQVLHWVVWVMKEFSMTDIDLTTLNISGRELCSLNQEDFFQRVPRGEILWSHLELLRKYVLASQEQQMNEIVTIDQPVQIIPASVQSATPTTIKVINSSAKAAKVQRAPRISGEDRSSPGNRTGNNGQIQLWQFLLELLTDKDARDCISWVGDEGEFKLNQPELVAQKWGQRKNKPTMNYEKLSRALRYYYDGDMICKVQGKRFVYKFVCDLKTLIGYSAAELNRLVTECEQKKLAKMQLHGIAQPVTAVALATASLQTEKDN
As to conditions: protein: recombinant; tags: N-terminal GST; dsDNA, one strand shown. The procedure, abridged: as §1

In assay [4] the target is T4, ERG (Homo sapiens, UniProt P11308 1-479).
T4 sequence: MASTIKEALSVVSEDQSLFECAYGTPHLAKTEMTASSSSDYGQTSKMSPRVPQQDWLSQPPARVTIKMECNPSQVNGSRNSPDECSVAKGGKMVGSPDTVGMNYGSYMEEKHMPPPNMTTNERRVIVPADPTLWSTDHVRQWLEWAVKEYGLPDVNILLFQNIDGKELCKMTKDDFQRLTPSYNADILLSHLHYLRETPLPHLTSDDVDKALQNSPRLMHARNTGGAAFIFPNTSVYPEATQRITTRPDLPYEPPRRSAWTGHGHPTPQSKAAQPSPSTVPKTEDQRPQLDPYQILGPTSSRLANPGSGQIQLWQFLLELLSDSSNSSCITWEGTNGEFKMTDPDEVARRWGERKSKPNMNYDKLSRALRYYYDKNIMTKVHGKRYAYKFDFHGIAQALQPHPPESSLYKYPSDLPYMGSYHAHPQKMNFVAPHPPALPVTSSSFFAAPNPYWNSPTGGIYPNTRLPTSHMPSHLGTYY
The conditions noted are these: protein: recombinant; tags: N-terminal GST; dsDNA, one strand shown. The procedure, abridged: as §1

Assay [5] has as its target ELF1 (Homo sapiens, UniProt P32519 1-619). The conditions noted are these: protein: recombinant; tags: N-terminal GST; dsDNA, one strand shown. The procedure, abridged:
as §1

Assay [6] concerns the target T5, EHF (Homo sapiens, UniProt Q9NZC4 1-300).
T5 sequence: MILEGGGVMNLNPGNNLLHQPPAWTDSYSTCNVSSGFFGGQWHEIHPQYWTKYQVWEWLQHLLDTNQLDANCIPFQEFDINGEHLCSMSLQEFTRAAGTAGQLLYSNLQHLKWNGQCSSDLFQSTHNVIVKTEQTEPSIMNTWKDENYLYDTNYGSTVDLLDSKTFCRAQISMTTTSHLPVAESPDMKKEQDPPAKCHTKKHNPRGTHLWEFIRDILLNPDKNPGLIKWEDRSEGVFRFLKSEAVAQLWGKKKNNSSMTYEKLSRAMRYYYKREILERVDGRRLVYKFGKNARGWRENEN
As to conditions: protein: recombinant; tags: N-terminal GST; dsDNA, one strand shown. The procedure, abridged: as §1

Assay [7] deals with SPI1 (Homo sapiens, UniProt P17947 1-270). The conditions noted are these: protein: recombinant; tags: N-terminal GST; dsDNA, one strand shown. Put shortly:
as §1

Assay [8] deals with SPIB (Homo sapiens, UniProt Q01892 1-262). As to conditions: protein: recombinant; tags: N-terminal GST; dsDNA, one strand shown. The procedure, abridged: as §1
Chain of SPIB (Q01892 whole entry): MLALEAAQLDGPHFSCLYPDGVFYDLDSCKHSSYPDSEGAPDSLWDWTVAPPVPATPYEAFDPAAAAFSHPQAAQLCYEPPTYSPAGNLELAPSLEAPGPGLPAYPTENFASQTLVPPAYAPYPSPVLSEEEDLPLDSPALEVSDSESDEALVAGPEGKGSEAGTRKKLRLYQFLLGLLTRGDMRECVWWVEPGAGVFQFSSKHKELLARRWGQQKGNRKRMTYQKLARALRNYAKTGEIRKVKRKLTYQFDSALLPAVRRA
In assay [9] the target is T6, ELK3 (Homo sapiens, UniProt P41970 1-407).
T6 sequence: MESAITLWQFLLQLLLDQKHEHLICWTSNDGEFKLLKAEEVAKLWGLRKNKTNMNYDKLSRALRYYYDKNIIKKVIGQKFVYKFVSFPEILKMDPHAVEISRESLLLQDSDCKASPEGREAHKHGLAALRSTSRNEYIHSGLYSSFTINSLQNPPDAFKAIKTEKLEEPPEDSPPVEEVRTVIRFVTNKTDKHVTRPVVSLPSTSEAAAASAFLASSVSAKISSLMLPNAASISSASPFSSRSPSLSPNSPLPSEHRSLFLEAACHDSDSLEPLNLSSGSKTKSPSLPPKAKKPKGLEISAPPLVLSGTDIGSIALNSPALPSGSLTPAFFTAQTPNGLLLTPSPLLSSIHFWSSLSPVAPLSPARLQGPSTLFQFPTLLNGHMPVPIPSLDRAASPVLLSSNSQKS
As to conditions: protein: recombinant; tags: N-terminal GST; dsDNA, one strand shown. Put shortly: as §1

Assay [10] deals with T7, FEV (Homo sapiens, UniProt Q99581 1-238).
T7 sequence: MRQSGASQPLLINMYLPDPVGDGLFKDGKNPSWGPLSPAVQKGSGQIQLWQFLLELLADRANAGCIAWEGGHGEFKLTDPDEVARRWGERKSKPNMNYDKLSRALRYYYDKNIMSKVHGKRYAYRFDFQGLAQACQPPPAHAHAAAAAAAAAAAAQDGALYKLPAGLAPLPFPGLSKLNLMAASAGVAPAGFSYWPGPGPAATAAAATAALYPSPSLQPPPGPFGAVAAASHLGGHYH
The conditions noted are these: protein: recombinant; tags: N-terminal GST; dsDNA, one strand shown. Put shortly: as §1

Assay [11] concerns the target ETV5 (Homo sapiens, UniProt P41161 1-510). The conditions noted are these: protein: recombinant; tags: N-terminal GST; dsDNA, one strand shown. The procedure, abridged:
as §1

Assay [12] has as its target HSF1 (Homo sapiens, UniProt Q00613 1-529). As to conditions: protein: recombinant; tags: N-terminal GST; chain copies: 3; dsDNA, one strand shown. Put shortly:
as §1

Assay [13] has as its target T8, SPIC (Homo sapiens, UniProt Q8N5J4 1-248).
T8 sequence: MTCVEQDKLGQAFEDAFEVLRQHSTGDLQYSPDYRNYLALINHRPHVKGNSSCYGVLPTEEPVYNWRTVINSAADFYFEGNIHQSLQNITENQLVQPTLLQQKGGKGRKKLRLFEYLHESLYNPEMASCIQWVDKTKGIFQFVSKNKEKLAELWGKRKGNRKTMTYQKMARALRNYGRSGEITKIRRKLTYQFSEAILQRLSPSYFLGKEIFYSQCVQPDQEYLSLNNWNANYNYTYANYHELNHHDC
The conditions noted are these: protein: recombinant; tags: N-terminal GST; dsDNA, one strand shown. Put shortly:
as §1

In assay [14] the target is ELF4 (Homo sapiens, UniProt Q99607 1-663). As to conditions: protein: recombinant; tags: N-terminal GST; dsDNA, one strand shown. The procedure, abridged:
as §1

The target in assay [15] is T9, ELK4 (Homo sapiens, UniProt P28324-2 1-405).
T9 sequence: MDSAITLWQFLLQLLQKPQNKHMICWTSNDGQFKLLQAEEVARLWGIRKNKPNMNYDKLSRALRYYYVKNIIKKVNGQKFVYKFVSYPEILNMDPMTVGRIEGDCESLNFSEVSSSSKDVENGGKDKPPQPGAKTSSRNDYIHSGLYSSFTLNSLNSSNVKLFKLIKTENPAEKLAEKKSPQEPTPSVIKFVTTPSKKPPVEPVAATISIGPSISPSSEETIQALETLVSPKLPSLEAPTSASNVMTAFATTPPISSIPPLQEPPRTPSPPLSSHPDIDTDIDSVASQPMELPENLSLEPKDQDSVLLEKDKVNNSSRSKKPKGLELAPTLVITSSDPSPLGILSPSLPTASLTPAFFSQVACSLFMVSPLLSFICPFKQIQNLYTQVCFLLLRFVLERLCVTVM
As to conditions: protein: recombinant; tags: N-terminal GST; dsDNA, one strand shown. The procedure, abridged:
as §1

The target of assay [16] is T10, ETV2 (Homo sapiens, UniProt O00321 1-342).
T10 sequence: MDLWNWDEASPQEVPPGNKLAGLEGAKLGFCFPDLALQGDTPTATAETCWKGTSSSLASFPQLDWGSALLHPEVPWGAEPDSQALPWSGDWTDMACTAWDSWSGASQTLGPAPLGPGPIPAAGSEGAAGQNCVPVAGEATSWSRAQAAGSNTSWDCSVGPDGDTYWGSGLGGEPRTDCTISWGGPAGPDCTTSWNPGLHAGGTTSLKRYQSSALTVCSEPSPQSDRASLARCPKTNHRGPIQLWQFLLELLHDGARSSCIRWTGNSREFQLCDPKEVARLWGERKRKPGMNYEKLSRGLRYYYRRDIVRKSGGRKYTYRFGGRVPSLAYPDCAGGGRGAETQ
The conditions noted are these: protein: recombinant; tags: N-terminal GST; dsDNA, one strand shown. Put shortly:
as §1

For assay [17], the target named is T11, ELF3 (Homo sapiens, UniProt P78545 1-371).
T11 sequence: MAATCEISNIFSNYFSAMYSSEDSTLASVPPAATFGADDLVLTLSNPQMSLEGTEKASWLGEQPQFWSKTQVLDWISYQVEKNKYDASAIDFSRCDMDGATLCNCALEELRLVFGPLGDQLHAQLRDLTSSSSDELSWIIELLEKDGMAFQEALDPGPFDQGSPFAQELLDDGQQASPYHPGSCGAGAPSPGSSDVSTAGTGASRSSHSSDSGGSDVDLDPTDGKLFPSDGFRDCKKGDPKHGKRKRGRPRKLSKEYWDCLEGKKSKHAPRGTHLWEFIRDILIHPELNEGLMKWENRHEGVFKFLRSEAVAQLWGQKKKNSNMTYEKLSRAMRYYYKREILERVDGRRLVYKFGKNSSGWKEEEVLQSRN
As to conditions: protein: recombinant; tags: N-terminal GST; dsDNA, one strand shown. Put shortly: as §1

Assay [18] deals with CRX (Homo sapiens, UniProt O43186 1-299). The conditions noted are these: protein: recombinant; tags: N-terminal GST; dsDNA, one strand shown. The procedure, abridged: as §1
Chain of CRX (O43186 whole entry): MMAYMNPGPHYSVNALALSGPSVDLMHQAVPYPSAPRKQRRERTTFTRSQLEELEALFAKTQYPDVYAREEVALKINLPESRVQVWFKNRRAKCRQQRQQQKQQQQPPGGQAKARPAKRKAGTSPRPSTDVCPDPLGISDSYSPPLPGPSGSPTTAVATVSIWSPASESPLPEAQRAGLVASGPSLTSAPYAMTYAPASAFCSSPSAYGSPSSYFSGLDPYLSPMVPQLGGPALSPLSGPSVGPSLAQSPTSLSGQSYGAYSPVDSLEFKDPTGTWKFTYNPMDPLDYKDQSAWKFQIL
The target in assay [19] is ETV1 (Homo sapiens, UniProt P50549 1-477). The conditions noted are these: protein: recombinant; tags: N-terminal GST; dsDNA, one strand shown. The procedure, abridged:
as §1

Chain of ETV1 (P50549 whole entry): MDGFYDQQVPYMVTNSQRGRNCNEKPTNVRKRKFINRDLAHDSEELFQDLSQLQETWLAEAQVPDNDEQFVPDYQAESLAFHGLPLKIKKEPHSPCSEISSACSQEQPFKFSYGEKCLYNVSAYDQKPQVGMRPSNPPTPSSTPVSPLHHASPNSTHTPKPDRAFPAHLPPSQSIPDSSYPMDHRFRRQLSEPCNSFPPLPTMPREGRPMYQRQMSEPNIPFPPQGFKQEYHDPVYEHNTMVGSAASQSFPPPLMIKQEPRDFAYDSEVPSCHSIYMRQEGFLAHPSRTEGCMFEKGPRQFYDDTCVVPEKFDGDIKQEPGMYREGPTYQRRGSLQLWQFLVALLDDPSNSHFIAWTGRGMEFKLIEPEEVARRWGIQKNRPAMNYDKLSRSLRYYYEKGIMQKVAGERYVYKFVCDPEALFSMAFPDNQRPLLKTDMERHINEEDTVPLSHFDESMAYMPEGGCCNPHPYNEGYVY
Chain of HSF1 (Q00613 whole entry): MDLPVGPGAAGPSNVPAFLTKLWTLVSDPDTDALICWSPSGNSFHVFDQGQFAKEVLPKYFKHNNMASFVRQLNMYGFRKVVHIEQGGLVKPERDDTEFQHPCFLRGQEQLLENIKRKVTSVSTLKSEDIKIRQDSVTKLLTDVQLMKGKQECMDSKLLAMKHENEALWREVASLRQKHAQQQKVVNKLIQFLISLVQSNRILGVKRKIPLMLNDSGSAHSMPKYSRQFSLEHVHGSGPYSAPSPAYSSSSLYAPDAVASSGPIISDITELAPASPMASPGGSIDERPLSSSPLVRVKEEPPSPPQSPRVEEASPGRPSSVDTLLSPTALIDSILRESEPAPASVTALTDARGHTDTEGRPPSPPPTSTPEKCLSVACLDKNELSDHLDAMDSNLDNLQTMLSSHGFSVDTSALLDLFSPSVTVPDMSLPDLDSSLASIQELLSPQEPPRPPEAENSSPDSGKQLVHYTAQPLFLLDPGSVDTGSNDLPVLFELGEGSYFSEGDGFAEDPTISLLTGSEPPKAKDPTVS
Chain of ELF1 (P32519 whole entry): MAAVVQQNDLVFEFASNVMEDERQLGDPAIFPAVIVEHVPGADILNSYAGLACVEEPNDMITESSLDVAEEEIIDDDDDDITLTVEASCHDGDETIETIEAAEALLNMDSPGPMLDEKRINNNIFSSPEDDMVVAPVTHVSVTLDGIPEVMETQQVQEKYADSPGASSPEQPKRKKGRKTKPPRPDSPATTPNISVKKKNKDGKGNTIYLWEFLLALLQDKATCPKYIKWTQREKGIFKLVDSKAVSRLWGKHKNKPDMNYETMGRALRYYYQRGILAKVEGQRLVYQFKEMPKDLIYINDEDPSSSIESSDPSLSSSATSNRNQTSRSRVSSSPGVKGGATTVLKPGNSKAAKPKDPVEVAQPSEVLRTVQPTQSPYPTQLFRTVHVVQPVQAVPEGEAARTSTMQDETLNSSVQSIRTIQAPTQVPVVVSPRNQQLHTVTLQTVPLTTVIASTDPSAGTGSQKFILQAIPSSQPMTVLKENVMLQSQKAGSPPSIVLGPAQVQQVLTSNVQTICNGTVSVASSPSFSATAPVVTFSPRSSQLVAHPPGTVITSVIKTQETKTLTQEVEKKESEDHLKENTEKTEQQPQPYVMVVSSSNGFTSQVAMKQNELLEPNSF
Chain of ELF4 (Q99607 whole entry): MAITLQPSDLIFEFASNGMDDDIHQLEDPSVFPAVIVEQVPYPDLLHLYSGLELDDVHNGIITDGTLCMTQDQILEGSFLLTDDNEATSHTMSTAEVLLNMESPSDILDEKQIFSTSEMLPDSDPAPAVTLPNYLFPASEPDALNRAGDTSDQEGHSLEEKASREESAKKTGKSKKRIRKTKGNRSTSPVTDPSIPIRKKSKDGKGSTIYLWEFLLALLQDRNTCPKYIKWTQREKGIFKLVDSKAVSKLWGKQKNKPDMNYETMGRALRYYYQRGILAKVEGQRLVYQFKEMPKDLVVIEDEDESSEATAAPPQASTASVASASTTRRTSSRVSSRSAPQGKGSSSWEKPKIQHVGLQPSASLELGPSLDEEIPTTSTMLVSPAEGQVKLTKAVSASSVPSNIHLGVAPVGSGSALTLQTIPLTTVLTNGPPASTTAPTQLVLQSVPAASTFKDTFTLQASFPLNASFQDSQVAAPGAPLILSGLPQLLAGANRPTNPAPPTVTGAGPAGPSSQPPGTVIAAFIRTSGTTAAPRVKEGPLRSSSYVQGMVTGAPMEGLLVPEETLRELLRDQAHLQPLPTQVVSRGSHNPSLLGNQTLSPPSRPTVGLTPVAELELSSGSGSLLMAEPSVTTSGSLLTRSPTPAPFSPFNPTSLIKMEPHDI
Chain of ETV5 (P41161 whole entry): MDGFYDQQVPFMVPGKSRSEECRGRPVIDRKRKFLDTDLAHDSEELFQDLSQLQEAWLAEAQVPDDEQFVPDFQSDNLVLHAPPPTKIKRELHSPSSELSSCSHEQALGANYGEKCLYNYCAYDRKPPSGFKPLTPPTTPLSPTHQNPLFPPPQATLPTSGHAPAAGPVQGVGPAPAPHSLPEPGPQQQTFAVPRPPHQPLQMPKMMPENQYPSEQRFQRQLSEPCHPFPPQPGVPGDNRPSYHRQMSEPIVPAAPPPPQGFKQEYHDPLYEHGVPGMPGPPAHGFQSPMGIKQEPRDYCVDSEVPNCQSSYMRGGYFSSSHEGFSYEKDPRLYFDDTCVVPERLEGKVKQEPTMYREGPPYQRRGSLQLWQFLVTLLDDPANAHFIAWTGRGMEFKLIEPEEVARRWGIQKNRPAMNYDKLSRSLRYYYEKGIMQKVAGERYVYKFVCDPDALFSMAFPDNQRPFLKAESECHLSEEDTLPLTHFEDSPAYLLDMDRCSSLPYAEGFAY

On to CTGATG, for which the binding signal is 1.75 fold enrichment (6-mer frequency, TF over GST control) in assay [1]; 1.65 fold enrichment (6-mer frequency, TF over GST control) in assay [2]; 1.7 fold enrichment (6-mer frequency, TF over GST control) in assay [3]; 1.43 fold enrichment (6-mer frequency, TF over GST control) in assay [4]; 1.6 fold enrichment (6-mer frequency, TF over GST control) in [5]; 1.59 fold enrichment (6-mer frequency, TF over GST control) in assay [6]. In addition, the binding signal was 1.63 fold enrichment (6-mer frequency, TF over GST control) in [7]; 1.7 fold enrichment (6-mer frequency, TF over GST control) in assay [8]; 1.5 fold enrichment (6-mer frequency, TF over GST control) in [9]; 1.62 fold enrichment (6-mer frequency, TF over GST control) in assay [10]; 1.65 fold enrichment (6-mer frequency, TF over GST control) in assay [11]; 1.33 fold enrichment (6-mer frequency, TF over GST control) in [12]. The binding signal is 1.79 fold enrichment (6-mer frequency, TF over GST control) in assay [13]; 1.79 fold enrichment (6-mer frequency, TF over GST control) in [14]; 1.83 fold enrichment (6-mer frequency, TF over GST control) in assay [15]; 1.7 fold enrichment (6-mer frequency, TF over GST control) in assay [16]; 1.65 fold enrichment (6-mer frequency, TF over GST control) in assay [17]; 1.46 fold enrichment (6-mer frequency, TF over GST control) in [18]. Besides, the binding signal in [19] was 1.61 fold enrichment (6-mer frequency, TF over GST control).
